In PubChem BioAssay (NCATS):
Records with an inconclusive call do not appear. Entries that show only a call come without a potency. Activity calls are given as the source filed them. Unless noted, calls follow the shape of the dose curve; as a rule, active = well fitted curve in the direction sought with a large enough effect; inconclusive = small, poorly fitted or top-dose-only effect, or another doubt; inactive = no such curve, though single readings can be large; an effect the other way counts as inactive or inconclusive.

Tests used:
[1] = P-glycoprotein substrates identified in KB-8-5-11 adenocarcinoma cell line, qHTS therapeutic library screen (AID 1346987); also: nearly all actives have a fitted effect of over 65% in size
Summary of the method: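 KB-8-5-11, a colchicine-selected P-gp-overexpressing KB-3-1 subline, was grown without colchicine for the assay. Cells were seeded at 500 cells/well, dosed in concentration-response and incubated 72 h at 37 degree C, 5% CO2. Viability was read by CellTiter-Glo luminescence.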

[2] = target: Atrial natriuretic peptide receptor 1 (Homo sapiens) (UniProt P16066); assay: Natriuretic polypeptide receptor (hNpr1) antagonism - Pilot screen (AID 1347049; calls by dose curve;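 also: agonist-evoked cGMP luminescence read 20 min after hNppA addition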)
Sequence of Atrial natriuretic peptide receptor 1 (Homo sapiens) (P16066 whole entry, looked up): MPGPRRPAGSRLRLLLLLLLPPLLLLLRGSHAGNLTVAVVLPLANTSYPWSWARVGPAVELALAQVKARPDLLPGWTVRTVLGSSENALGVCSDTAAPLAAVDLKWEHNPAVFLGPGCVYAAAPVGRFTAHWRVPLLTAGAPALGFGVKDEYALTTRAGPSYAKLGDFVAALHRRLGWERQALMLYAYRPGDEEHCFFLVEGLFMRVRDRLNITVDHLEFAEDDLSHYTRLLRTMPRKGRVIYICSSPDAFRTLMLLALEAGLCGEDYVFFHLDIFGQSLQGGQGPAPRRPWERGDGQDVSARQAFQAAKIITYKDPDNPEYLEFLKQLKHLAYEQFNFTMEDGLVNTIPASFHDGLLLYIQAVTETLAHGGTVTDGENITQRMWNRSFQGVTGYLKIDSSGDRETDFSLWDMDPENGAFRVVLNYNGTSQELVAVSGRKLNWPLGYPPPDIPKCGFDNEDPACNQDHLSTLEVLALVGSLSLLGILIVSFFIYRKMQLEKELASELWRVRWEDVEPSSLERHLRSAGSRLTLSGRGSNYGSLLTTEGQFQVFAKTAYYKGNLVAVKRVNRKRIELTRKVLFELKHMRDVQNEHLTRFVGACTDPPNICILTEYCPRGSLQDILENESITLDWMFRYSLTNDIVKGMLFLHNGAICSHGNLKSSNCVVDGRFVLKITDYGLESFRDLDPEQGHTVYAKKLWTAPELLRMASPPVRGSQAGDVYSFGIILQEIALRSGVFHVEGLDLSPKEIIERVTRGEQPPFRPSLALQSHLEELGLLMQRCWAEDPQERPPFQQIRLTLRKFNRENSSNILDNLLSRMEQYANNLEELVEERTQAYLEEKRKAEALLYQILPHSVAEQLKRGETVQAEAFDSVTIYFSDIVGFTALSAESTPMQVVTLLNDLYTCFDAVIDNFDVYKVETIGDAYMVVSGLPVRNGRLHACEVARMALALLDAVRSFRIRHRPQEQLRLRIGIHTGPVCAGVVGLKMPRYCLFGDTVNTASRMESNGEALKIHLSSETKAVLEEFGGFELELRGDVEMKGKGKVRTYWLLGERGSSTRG
Summary of the method: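 HEK293 cells expressing hNpr1 and GloSensor cGMP luciferase, 1500/well, loaded with 2% GloSensor reagent 2 h, compound 30 min at room temperature; luminescence read before and 20 min after 0.1 nM hNppA stimulation.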

[3] = NS1 protein of Zika virus - qHTS assay to identify small molecule inhibitors in human HEK 293 cells (AID 1347053); also: nearly all actives have a fitted effect of over 55% in size
Summary of the method: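 Following 20 h seeding, HEK 293 cells took compound, then 1 h later ZIKV MR766 (MOI = 0.5). Incubation ran 24 h at 37 C before TR-FRET detection of NS1; a drop in signal indicates inhibition.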

[4] = target: Parathyroid hormone/parathyroid hormone-related peptide receptor (Homo sapiens) (UniProt Q03431); assay: qHTS for PTHR1 Agonists: Optimization Screen against the NCGC LOPAC library (AID 1347079);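 also: GloSensor cAMP luminescence in HEK-293 GP2 cells expressing human PTHR1 with IBMX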
Sequence of Parathyroid hormone/parathyroid hormone-related peptide receptor (Homo sapiens) (Q03431 whole entry, looked up): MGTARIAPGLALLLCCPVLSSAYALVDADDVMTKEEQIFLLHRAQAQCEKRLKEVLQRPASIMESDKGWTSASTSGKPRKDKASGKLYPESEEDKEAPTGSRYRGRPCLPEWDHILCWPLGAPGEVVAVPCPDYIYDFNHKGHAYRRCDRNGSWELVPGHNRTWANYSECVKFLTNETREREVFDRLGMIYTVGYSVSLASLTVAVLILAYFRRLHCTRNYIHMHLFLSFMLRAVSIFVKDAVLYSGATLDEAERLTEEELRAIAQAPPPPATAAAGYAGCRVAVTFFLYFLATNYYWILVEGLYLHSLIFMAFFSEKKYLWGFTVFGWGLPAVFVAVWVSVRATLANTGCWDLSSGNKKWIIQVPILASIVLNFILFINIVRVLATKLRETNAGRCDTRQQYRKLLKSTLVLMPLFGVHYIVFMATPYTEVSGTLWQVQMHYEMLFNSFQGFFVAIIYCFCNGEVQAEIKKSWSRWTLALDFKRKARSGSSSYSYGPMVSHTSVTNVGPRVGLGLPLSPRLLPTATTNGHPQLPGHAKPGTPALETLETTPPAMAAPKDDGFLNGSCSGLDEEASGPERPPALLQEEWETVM
Summary of the method: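 Agonist readout: GloSensor cAMP luminescence, read after 15 min at room temperature. HEK-293-derived GP2 line carries PTHR1; compounds tested as a titration for 1 hr at 37C in presence of IBMX. M-PTH (1-15) served as control.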

[5] = qHTS of pediatric cancer cell lines to identify multiple opportunities for drug repurposing: Primary screen for TC32 cells (AID 1347089); also: nearly all actives have a fitted effect of over 60% in size
Summary of the method: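 A viability screen of TC32 cells was run over 48 h, with primary MIPE doses spanning 0.78 nM–46 µM and NPC doses 0.59 nM–46 µM. ATP luminescence (CellTiter-Glo) served as the read-out.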

[6] = qHTS of pediatric cancer cell lines to identify multiple opportunities for drug repurposing: Primary screen for DAOY cells (AID 1347090); also: nearly all actives have a fitted effect of over 55% in size; also: potency is read from the fitted curve at half-maximal effect
Summary of the method: (§1)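 Viability measured as metabolically active cells via CellTiter-Glo luminescence following 48 hours of compound exposure, 11-point dilutions in confirmatory testing. 500-1,000 cells/well plated 5 hours before dosing; controls were DMSO and 2.3 µM bortezomib.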

[7] = qHTS of pediatric cancer cell lines to identify multiple opportunities for drug repurposing: Primary screen for SJ-GBM2 cells (AID 1347091); also: potency is read from the fitted curve at half-maximal effect
Summary of the method: as §1

[8] = qHTS of pediatric cancer cell lines to identify multiple opportunities for drug repurposing: Primary screen for A673 cells (AID 1347092); also: nearly all actives have a fitted effect of over 45% in size; also: potency is read from the fitted curve at half-maximal effect
Summary of the method: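 Titration-based qHTS on A673 cells: MIPE compounds spanned 11 points (0.78 nM to 46 µM final), NPC compounds 8 points (0.59 nM to 46 µM final). Viability after 48 h was measured by ATP luminescence.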

[9] = qHTS of pediatric cancer cell lines to identify multiple opportunities for drug repurposing: Primary screen for SK-N-MC cells (AID 1347093); also: potency is read from the fitted curve at half-maximal effect
Summary of the method: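 Metabolically active cells were quantified by ATP-dependent luminescence (CellTiter-Glo, 15 min at room temperature) following 48 h treatment. Cells had been plated at 500-1,000 per well and settled for 5 h beforehand.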

[10] = Identifying Small Molecule Inhibitors of Pancreatic Cancer Stem Cells (SN12C, Adherent) (AID 1259358);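 also: cell survival measured after 48 h of compound exposure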
Summary of the method: (§2)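 Endpoint: ATP-based luminescence, 48 h drug exposure. Bortezomib at 9.2 uM final as full-kill control; DMSO vehicle as negative control; activity normalized between vehicle and cell-free wells.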

[11] = Identifying Small Molecule Inhibitors of Pancreatic Cancer Stem Cells (A278, Adherent) (AID 1259361);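 also: viability read after 48 h compound exposure; nearly all actives have a fitted effect of over 35% in size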
Summary of the method: as §2

[12] = P-glycoprotein substrates identified in KB-3-1 adenocarcinoma cell line, qHTS therapeutic library screen (AID 1346986); details: KB-3-1 parental cells viability, CellTiter-Glo, 72 h; at 44.5 µM (top of the series) unless noted; also: nearly all actives have a fitted effect of over 60% in size
Summary of the method: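 KB-3-1 parental and colchicine-selected P-gp-overexpressing KB-8-5-11 cells (colchicine omitted during assay), 500 cells/well, dosed in dose-response for 72 h at 37 °C; CellTiter-Glo luminescence. Cytotoxic: curve class -1.1 to -2.4, max response >50%, AC50 < 10 uM.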

[13] = Natriuretic polypeptide receptor (hNpr1) antagonism - Pilot counterscreen GloSensor control cell line (AID 1347045; calls by dose curve)
Summary of the method: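 HEK293 cGMP GloSensor cells preloaded 2 h with 2% GloSensor reagent, then compound 30 min before baseline luminescence read. Stimulated with 50 uM sodium nitroprusside, 20 min at room temperature, then read again; counterscreen for Npr1 antagonism.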

[14] = target: Atrial natriuretic peptide receptor 2 (Homo sapiens) (UniProt P20594); assay: Natriuretic polypeptide receptor (hNpr2) antagonism - Pilot subtype selectivity assay (AID 1347050; calls by dose curve)
Sequence of Atrial natriuretic peptide receptor 2 (Homo sapiens) (P20594 whole entry, looked up): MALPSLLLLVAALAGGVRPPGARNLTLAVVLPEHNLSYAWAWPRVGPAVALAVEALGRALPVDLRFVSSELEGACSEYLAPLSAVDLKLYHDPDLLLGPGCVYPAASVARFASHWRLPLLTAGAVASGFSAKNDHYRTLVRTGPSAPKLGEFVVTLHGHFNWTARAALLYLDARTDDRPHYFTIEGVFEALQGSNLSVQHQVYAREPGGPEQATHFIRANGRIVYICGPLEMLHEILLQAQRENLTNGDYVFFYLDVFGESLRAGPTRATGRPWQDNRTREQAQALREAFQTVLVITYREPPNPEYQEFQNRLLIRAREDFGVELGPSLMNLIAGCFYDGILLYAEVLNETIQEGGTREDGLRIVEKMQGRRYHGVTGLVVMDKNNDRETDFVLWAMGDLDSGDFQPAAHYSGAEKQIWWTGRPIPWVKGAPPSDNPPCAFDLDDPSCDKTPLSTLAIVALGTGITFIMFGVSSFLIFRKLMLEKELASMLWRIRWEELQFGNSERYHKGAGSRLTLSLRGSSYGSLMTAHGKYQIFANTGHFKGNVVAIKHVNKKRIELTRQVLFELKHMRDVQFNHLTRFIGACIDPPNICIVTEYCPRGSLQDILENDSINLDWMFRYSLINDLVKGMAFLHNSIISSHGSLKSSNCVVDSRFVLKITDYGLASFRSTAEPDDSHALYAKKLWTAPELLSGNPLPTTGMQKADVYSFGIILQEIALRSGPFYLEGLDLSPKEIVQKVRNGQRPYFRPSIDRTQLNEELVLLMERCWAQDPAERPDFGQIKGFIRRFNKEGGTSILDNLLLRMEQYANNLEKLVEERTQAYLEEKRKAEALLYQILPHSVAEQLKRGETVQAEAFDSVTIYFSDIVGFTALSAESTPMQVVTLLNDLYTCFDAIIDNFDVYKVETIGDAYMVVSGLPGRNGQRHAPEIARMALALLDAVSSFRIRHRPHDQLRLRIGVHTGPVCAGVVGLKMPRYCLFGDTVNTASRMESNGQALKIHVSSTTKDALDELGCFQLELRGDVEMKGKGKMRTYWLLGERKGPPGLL
Summary of the method: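 HEK293 cells expressing hNpr2 and a GloSensor cGMP luciferase sensor, 1500/well, preloaded 2 h with 2% GloSensor reagent, compound 30 min, then 1 nM hNppC for 20 min. Antagonism from luminescence after versus baseline pre-read; LOPAC in 1:5 titrations.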

[15] = target: T1, Tyrosine-protein phosphatase non-receptor type substrate 1 (Homo sapiens) + Leukocyte surface antigen CD47 (Homo sapiens) (UniProt P78324+Q08722); assay: CD47-SIRPalpha protein protein interaction - LANCE assay qHTS validation (AID 1347057; active = well fitted curve in the direction sought with a large enough effect in the signal ratio, with a control signal flat, not every such curve was filed as active; the % refers to the signal ratio)
T1 sequence (P78324 whole entry, looked up): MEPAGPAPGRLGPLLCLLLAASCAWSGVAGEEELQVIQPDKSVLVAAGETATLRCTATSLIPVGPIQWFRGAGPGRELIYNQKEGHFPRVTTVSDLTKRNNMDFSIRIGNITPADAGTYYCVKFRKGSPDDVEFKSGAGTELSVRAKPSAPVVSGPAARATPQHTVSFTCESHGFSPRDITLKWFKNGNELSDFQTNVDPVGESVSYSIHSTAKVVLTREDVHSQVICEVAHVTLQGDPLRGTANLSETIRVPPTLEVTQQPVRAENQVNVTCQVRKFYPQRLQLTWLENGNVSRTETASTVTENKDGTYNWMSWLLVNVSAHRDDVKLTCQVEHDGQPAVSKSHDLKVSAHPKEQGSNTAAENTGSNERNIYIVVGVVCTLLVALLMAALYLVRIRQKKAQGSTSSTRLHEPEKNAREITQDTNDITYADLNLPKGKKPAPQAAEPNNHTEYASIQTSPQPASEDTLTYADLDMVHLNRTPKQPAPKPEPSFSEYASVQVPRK
T1 sequence (Q08722 whole entry, looked up): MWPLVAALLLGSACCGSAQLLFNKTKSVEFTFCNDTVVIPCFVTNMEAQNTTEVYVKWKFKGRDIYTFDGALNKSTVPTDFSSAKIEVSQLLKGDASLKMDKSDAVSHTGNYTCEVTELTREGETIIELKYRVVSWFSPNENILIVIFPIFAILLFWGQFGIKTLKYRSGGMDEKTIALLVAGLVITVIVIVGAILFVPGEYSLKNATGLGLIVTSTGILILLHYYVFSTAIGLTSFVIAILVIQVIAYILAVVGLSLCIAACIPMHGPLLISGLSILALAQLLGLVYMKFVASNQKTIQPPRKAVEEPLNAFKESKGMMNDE
Summary of the method: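 First, His-tagged CD47 and Eu-labelled anti-His antibody met the compound for 30 min; next, site-specifically biotinylated SIRPalpha was added for 30 min; finally streptavidin-APC was added before reading the TR-FRET ratio.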

[16] = target: T1, Tyrosine-protein phosphatase non-receptor type substrate 1 (Homo sapiens) + Leukocyte surface antigen CD47 (Homo sapiens); assay: CD47-SIRPalpha protein protein interaction - HTRF assay qHTS validation (AID 1347058; active = well fitted curve in the direction sought with a large enough effect in the signal ratio, not every such curve was filed as active; the % refers to the signal ratio;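 also: recombinant soluble extracellular CD47 with His tag and biotinylated SIRPalpha domains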)
Summary of the method: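 TR-FRET read (Ch1/Ch2 ratio) of soluble extracellular CD47 and Avi-biotinylated SIRPalpha domains in PBS pH 7.4 with 0.05% IGEPAL; 7-point compound titration. Sequential 30 min room-temperature steps; non-biotinylated SIRPalpha as control inhibitor.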

[17] = target: T1, Tyrosine-protein phosphatase non-receptor type substrate 1 (Homo sapiens) + Leukocyte surface antigen CD47 (Homo sapiens); assay: CD47-SIRPalpha protein protein interaction - Alpha assay qHTS validation (AID 1347059);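 also: bead proximity luminescence from CD47 binding SIRPalpha after compound preincubation with SIRPalpha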
Summary of the method: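 Biotinylated Avi-tagged SIRPalpha (25 nM) preincubated 30 min with compound, then His-tagged CD47 (12.5 nM) added 30 min; AlphaScreen with Ni-NTA acceptor and streptavidin donor beads. PBS pH 7.4, 0.05% IGEPAL, room temperature; 7-point titrations.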

| Compound | Potency [1] | outcome [2] | Potency [3] | Potency [4] | Potency [5] | Potency [6] | Potency [7] | Potency [8] | Potency [9] | outcome [10] | IC50 (viability decrease) [11] | outcome [12] | outcome [13] | Potency [14] | outcome [15] | outcome [16] | outcome [17] |
| --- | --- | --- | --- | --- | --- | --- | --- | --- | --- | --- | --- | --- | --- | --- | --- | --- | --- |
| CN(C)CC[C@@H](c1ccc(Cl)cc1)c1ccccn1 | inactive | inactive | inactive | inactive | inactive | inactive | inactive | inactive | inactive | – | – | – | – | – | – | – | – |
| NC(=O)c1ncn([C@@H]2O[C@H](CO)[C@@H](O)[C@H]2O)c1N | inactive | – | inactive | – | inactive | inactive | inactive | inactive | inactive | inactive | inactive | – | – | – | – | – | – |
| O=c1[nH]cnc2c1ncn2[C@@H]1O[C@H](CO)[C@@H](O)[C@H]1O | inactive | – | inactive | – | inactive | – | – | inactive | inactive | – | – | inactive | – | – | – | – | – |
| CCN(CC)CCNC(=O)c1cc(Cl)c(N)cc1OC | inactive | inactive | inactive | inactive | inactive | – | inactive | inactive | – | – | – | inactive | inactive | inactive | inactive | inactive | inactive |
| CCCn1cnc2c1c(=O)n(CCCCC(C)=O)c(=O)n2C | inactive | inactive | inactive | inactive | inactive | inactive | inactive | inactive | inactive | – | – | – | inactive | inactive | inactive | inactive | inactive |
| NC1CCN(c2cccc(Cl)n2)CC1 | inactive | inactive | inactive | inactive | inactive | inactive | inactive | inactive | inactive | – | – | – | inactive | inactive | – | – | – |
| Cc1cc(N)c2ccccc2[n+]1CCCCCCCCCC[n+]1c(C)cc(N)c2ccccc21 | inactive | inactive | – | inactive | – | – | – | – | – | – | – | – | inactive | inactive | inactive | – | inactive |
| CCCCN1CCCC[C@H]1C(=O)Nc1c(C)cccc1C | inactive | – | inactive | – | inactive | inactive | – | inactive | inactive | – | – | inactive | – | – | – | – | – |
| COc1ccc2[nH]c(S(=O)Cc3ncc(C)c(OC)c3C)nc2n1 (configuration not stated) | inactive | – | inactive | – | – | inactive | inactive | inactive | inactive | – | – | inactive | – | – | – | – | – |
| CNC(=O)Oc1ccc2c(c1)[C@]1(C)CCN(C)[C@@H]1N2C | – | – | inactive | inactive | inactive | inactive | – | inactive | inactive | – | – | inactive | inactive | inactive | inactive | – | inactive |
| CC(C)C(=O)c1c(C(C)C)nn2ccccc12 | inactive | inactive | inactive | inactive | inactive | inactive | – | inactive | inactive | – | – | – | inactive | inactive | inactive | inactive | inactive |
| CCN(CC)CCOC(=O)C1(C2CCCCC2)CCCCC1 | inactive | inactive | inactive | inactive | inactive | inactive | – | inactive | – | – | – | – | inactive | inactive | inactive | inactive | inactive |
| CN(N=O)C(=O)N[C@@H]1[C@@H](O)[C@H](O)[C@@H](CO)O[C@@H]1O | inactive | – | inactive | – | inactive | inactive | inactive | inactive | inactive | – | – | – | – | – | – | – | – |
| CC(=O)Oc1c(C)c(C)c2c(c1C)CC[C@@](C)(CCC[C@H](C)CCC[C@H](C)CCCC(C)C)O2 | inactive | – | inactive | – | inactive | inactive | inactive | inactive | inactive | – | – | – | – | – | – | – | – |
| O=S(=O)(O)c1cc(I)c(O)c2ncccc12 | inactive | – | inactive | – | inactive | inactive | inactive | inactive | inactive | – | – | – | – | – | – | – | – |
| CCn1cc(C(=O)O)c(=O)c2cnc(N3CCNCC3)nc21 | inactive | – | inactive | – | inactive | inactive | inactive | inactive | inactive | – | – | – | – | – | – | – | – |
| Cc1c(Cl)cccc1Nc1ccccc1C(=O)O | inactive | – | inactive | – | inactive | inactive | inactive | inactive | 18.8 µM (active) | – | – | – | – | – | – | – | – |
| COc1ccc2c(c1)C(=O)N(CCc1ccc(S(=O)(=O)NC(=O)NC3CCCCC3)cc1)C(=O)C2(C)C | inactive | – | inactive | – | inactive | inactive | inactive | inactive | – | – | – | – | – | – | – | – | – |
| Oc1cccc(O)c1 | inactive | – | inactive | – | inactive | inactive | inactive | inactive | inactive | – | – | – | – | – | – | – | – |
| Cn1cc[nH]c1=S | inactive | – | inactive | – | inactive | inactive | inactive | inactive | inactive | – | – | – | – | – | – | – | – |
| CC(C)c1c(C(=O)Nc2ccccc2)c(-c2ccccc2)c(-c2ccc(F)cc2)n1CC[C@@H](O)C[C@@H](O)CC(=O)O | inactive | – | inactive | – | – | 4.22 µM (active) | 11.9 µM (active) | 21.1 µM (active) | – | – | – | – | – | – | inactive | inactive | inactive |
| CCCCc1ncc(/C=C(\Cc2cccs2)C(=O)O)n1Cc1ccc(C(=O)O)cc1 | inactive | – | inactive | – | inactive | – | inactive | inactive | inactive | – | – | – | – | – | inactive | – | inactive |
| COc1ccc2cc1Oc1cc3c(cc1OC)CC[N+](C)(C)[C@H]3Cc1ccc(cc1)Oc1c(OC)c(OC)cc3c1[C@@H](C2)[N+](C)(C)CC3 | inactive | – | inactive | – | inactive | inactive | inactive | inactive | inactive | – | – | – | – | – | – | – | – |
